Most compounds without a hit are left out; they make up all but 4.7% or so of the library.
PfHsp90 yeast 2: growth inhibition of yeast expressing Plasmodium Hsp90; S. cerevisiae expressing PfHsp90, BacTiter-Glo ATP, 48 h; yeast lacking PDR1 and PDR3 efflux regulators; inhibition, % at 9.4 µM; actives 0.32% (n = 310,000); AID 504621;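 active = every replicate shows inhibition above about 80%, whatever the replicate mean, limit read from the data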
SKKanGAS inh: blocks kanamycin growth of S. pyogenes SKKanGAS strain; BacTiter-Glo, 6 h; inhibition, % at 7.5 µM; actives 1.3% (n = 300,000); AID 1662;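 active = mean replicate score, as percent of positive control median, at least 50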;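 also: strain carries kanamycin resistance gene driven by streptokinase promoter and grows in 40 µg/ml kanamycin; loss of luminescence reflects streptokinase promoter inhibition or plain growth inhibition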
ATG4B inhibitor: blocks human ATG4B protease cleavage of LC3 substrate. actives 0.51% (n = 340,000). ATG4B cleavage of LC3-PLA2, NBD-HPC fluorescence, 1 h. Q9Y4P1. inhibition, % at 8.33 µM. AID 504462; in the data active = inhibition above about 40%
Target sequence (Q9Y4P1 whole entry, looked up): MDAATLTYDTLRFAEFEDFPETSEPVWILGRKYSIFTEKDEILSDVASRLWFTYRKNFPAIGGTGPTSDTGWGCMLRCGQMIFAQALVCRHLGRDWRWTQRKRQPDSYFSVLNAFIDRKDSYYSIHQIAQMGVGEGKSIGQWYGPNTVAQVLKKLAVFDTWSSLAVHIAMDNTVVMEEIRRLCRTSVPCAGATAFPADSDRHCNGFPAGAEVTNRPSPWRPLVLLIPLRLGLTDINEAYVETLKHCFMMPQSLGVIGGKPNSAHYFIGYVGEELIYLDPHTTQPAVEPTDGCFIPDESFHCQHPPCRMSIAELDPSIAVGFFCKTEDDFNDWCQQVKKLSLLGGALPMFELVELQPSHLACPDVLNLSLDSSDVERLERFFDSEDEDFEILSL
tim23-1 inh: tim23-1 yeast growth inhibition | S. cerevisiae tim23-1 growth, BacTiter-Glo luminescence, 24 h | inhibition, % at 20 µM | actives 1.3% (n = 330,000);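 active = growth inhibition of the mutant yeast at or above 50%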;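 also: temperature-sensitive mutant grown at 25 °C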
TIM10 inh: growth inhibitors of TIM10 yeast strain. actives 1.4% (n = 330,000). inhibition, % at 10 µM. S. cerevisiae TIM10 strain growth, BacTiter-Glo luminescence, 24 h;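 active = inhibition of 40% or more at the single tested concentration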;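 also: wild-type TIM10 isogenic control strain grown at permissive 25 °C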
tim10-1 inh: growth inhibitors of tim10-1 mutant yeast. S. cerevisiae tim10-1 ts strain growth, BacTiter-Glo, 24 h. inhibition, % at 20 µM. actives 2.2% (n = 330,000). AID 463190;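 active = inhibition of at least 40%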;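 also: mutant grown at 25 °C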
A number is an active result; 0 = inactive; ? = inconclusive; - = no result shown.

SMILES | PfHsp90 yeast 2 | SKKanGAS inh | ATG4B inhibitor | tim23-1 inh | TIM10 inh | tim10-1 inh
COc1ccccc1-n1c(SCC(=O)Nc2ccc(Br)cc2)nc(O)cc1=O | 0 | 64.2 | 0 | 0 | 0 | 0
CC(C)OCCCn1c(-c2ccco2)nc2nc3ccccc3nc21 | - | 0 | 0 | 0 | 0 | 0
CSc1nc(Sc2ccccc2Cl)c2ccccc2n1 | 0 | 59.2 | 0 | 0 | 0 | 0
CC1CC(C)CN(C(=O)COC(=O)c2cncc(Br)c2)C1 (stereo not given) | 0 | - | 0 | 0 | 0 | 0
O=C(NCCN=C1NS(=O)(=O)c2ccccc21)c1ccco1 | 0 | 0 | 0 | 0 | 0 | 0
O=[N+]([O-])c1ccc(O)c(Nc2ncnc3ccc(Br)cc23)c1 | 0 | 51 | 0 | 0 | 0 | 0
O=C1c2ccc(Oc3ccc([N+](=O)[O-])cc3)cc2C(=O)N1c1ccncc1 | 0 | 0 | 0 | 0 | 0 | 0
Oc1ccc(-c2c(C3=CCCCC3)sc3ccccc23)cc1 | ? | 56 | 0 | - | - | -
CSc1ccc(/C=N/n2c(COc3ccccc3)n[nH]c2=S)cc1 | 0 | 0 | 0 | 0 | 0 | 0
O=C1N/C(=N\N=C\c2cccs2)SC1Cc1ccc(Cl)c(Cl)c1 (stereo not given) | 0 | 56 | 0 | 0 | 0 | 0
CCSc1sccc1C1C(C#N)=C(N)N(c2cccnc2)C2=C1C(=O)CC(C)(C)C2 (stereo not given) | 0 | 0 | 0 | 0 | 0 | 0
Fc1ccc(NC(=S)N2CCSC2c2cccs2)cc1 (stereo not given) | 0 | 0 | 0 | 0 | 0 | 0
CC(C)=CCc1c(-c2ccc(O)cc2O)oc2cc3c(c(O)c2c1=O)C=CC(C)(C)O3 | - | 107 | 0 | 0 | 0 | 0
CCOC(=O)c1c(C)[nH]c(C(=O)OCC(=O)N(C)c2c(N)n(Cc3ccccc3)c(=O)[nH]c2=O)c1C | 0 | - | 0 | 0 | 0 | 0
CC(C)=CCC12Oc3cc(O)ccc3C1(O)Oc1cc3c(c(O)c1C2=O)C=CC(C)(C)O3 (stereo not given) | - | 105 | 0 | 0 | 0 | 0
CCOc1ccc(S(=O)(=O)n2nc(C)c(S(=O)(=O)N3CCOCC3)c2C)cc1 | 0 | 0 | 0 | 0 | 0 | 0
CC(=NNc1nc2ccccc2o1)c1ncccn1 | 125.6 | - | 0 | - | - | -
O=C(COn1nnc2ccc(C(F)(F)F)cc21)Nc1nnc(-c2ccccc2)o1 | 0 | 90.5 | 0 | 0 | 0 | 0
O=[N+]([O-])c1ccc(-c2ccc(C=Nc3cccc4ccccc34)o2)cc1 | 0 | 0 | 0 | 0 | 0 | 0
COc1cccc(/C=C2/CCC(CN(C)C)C2=O)c1 (stereo not given) | 146 | - | 0 | - | - | -
COc1ccccc1NC(=O)Cc1csc(NC(=S)Nc2ccc(C)cc2)n1 | 0 | 57.5 | 0 | 0 | 0 | 0
Cc1csc(N2CCN(c3cc4nc(-c5ccncc5)[nH]c4cc3Cl)CC2)n1 | 0 | 0 | 0 | 0 | 0 | 0
CCCCNCC(O)(c1ccc(Cl)cc1)c1ccc(Cl)cc1 | 0 | 0 | 0 | 0 | 0 | 0
CN1OC[C@@H]2CN(Cc3ccccc3)[C@H](c3cccc(Oc4ccccc4)c3)C[C@@H]21 | 0 | - | 0 | - | - | -
Cc1ccnc(NC(=O)c2ccc(C(=O)c3ccccc3)cc2)c1 | 0 | 0 | 0 | 0 | 0 | 0
SMILES | PfHsp90 yeast 2 | SKKanGAS inh | ATG4B inhibitor | tim23-1 inh | TIM10 inh | tim10-1 inh
CC/C(=C/c1ccccc1)c1cccc2[nH]c3c(OC)cccc3c12 | 0 | 99.0 | 0 | - | - | -
CCN(CC(=O)Nc1cccc(Br)c1)Cc1nc2ccccc2c(=O)[nH]1 | 0 | - | 0 | - | - | -
CC[C@H]1OC(=O)[C@H](C)[C@@H](O[C@H]2C[C@@](C)(OC)[C@@H](O)[C@H](C)O2)[C@H](C)[C@@H](O[C@@H]2O[C@H](C)C[C@H](N(C)C)[C@H]2O)[C@](C)(O)C[C@@H](C)C(=O)[C@H](C)[C@@H](O)[C@]1(C)O | 0 | 101.7 | 0 | - | - | -
CCN1C/C(=C/c2cccc([N+](=O)[O-])c2)C(=O)/C(=C/c2cccc([N+](=O)[O-])c2)C1 | 101.9 | - | 0 | - | - | -
O=C(CCN1C(=O)/C(=C/c2ccccc2)SC1=S)Nc1cccnc1 | 0 | 0 | 0 | 0 | 0 | 0
CS(=O)(=O)c1ccc2nc(NC(=O)c3ccc(NS(=O)(=O)c4cccc([N+](=O)[O-])c4)cc3)sc2c1 | 0 | 61.8 | 0 | 0 | 0 | 0
CCc1nnc(NC(=O)c2ccc(S(=O)(=O)N3CCCc4ccccc43)cc2)o1 | 0 | 86.2 | 0 | 0 | 0 | 0
CC(=O)c1sc(NC(=O)c2cnc(Cl)c(Cl)c2)nc1C | 0 | 0 | 0 | 0 | 0 | 0
COc1ccc(N2Cc3ccccc3C2=O)cc1 | 0 | 0 | 0 | 0 | 0 | 0
S=c1[nH]nc(-c2ccncc2)n1/N=C/c1cn(-c2ccccc2)nc1-c1ccccc1 | - | 50.8 | 0 | 0 | 0 | 0
Cc1cccc(C2=NN(c3ccccc3)[C@@H](C(=O)N3CCOC3=O)[C@@H]2c2ccc(Cl)cc2)c1 | 0 | - | 0 | 0 | 0 | 0
CC(=O)NC(=S)Nc1ccc(NC(=S)NC(=O)/C=C/c2ccco2)cc1 | 0 | 83.2 | 0 | 0 | 0 | 0
COc1cc(CCC(=O)OCC(=O)NCc2ccccc2)cc(OC)c1OC | 0 | 0 | 0 | 0 | 0 | 0
CCOC(=O)N1CCN(C(=O)c2ccc3c(c2)N(C)C(=O)/C(=C\c2ccc(OCC)c(OC)c2)S3)CC1 | 0 | 108.4 | 0 | 0 | 0 | 0
Cc1cc(C)cc(NS(=O)(=O)c2ccc(-c3cnc(C4CC4)o3)cc2)c1 | 0 | 0 | 0 | 0 | 0 | 0
Nc1nc(N)nc(-c2cccc(Cl)c2Cl)n1 | 0 | - | 0 | 0 | 0 | 0
CCC(=O)NC(c1ccc(C)cc1)c1cc([N+](=O)[O-])c2cccnc2c1O (stereo not given) | 0 | 87 | 0 | - | - | -
Oc1ccccc1/C=N/Nc1nc2ccccc2o1 | 0 | 106.0 | 0 | 0 | 0 | 0
COc1ccc(/C=N/NC(=O)c2cc(-c3ccccc3)nc3ccccc23)c(C(=O)O)c1OC | 0 | 0 | 0 | 0 | 0 | 0
COc1ccc(/C=N\NC(=O)c2cc(O)c(O)c(O)c2)cc1COc1ccc(C(=O)OCC(C)C)cc1 | 0 | 89.6 | 0 | 0 | 0 | 0
COc1ccc(C(=O)/C=C2\C(=O)Nc3ccc(Br)cc32)cc1 | 144.2 | - | 0 | - | - | -
CCCc1nc(NC2CCCCC2)c(C#N)c2c1COC(C)(C)C2 | 0 | 60.0 | 0 | 0 | 0 | 0
O=C(COc1ccc(Cl)cc1)NCCN1CCCC1 | 0 | 0 | 0 | 0 | 0 | 0
Cc1ccccc1Nc1nc(N)nc(CN2CCN(C(=O)c3ccccc3)CC2)n1 | 0 | 0 | 0 | 0 | 0 | 0
C/C(=N\NC(=O)c1cc2ccccc2cc1O)c1cccs1 | 0 | 71 | 0 | 0 | 0 | 0
CC(C)c1ccc2[nH]c3c(c2c1)CCC/C3=N\NC(=O)c1ccncc1 | 0 | 60 | 0 | 0 | 0 | 0

Compound activity (PubChem)
